# Compound activity from PubChem.
# Vif imaging: inhibitors of HIV Vif. HEK293T cells, Vif self-association by quenched fluorescence, imaging, 24 h. inhibition, % at 7.49 µM. actives 0.35% (n = 340,000); in the data active = inhibition above about 50%, passing the limit was not always enough
# esBAF inh: SWI/SNF esBAF complex inhibition; actives 2% (n = 350,000); mouse ES cells, Bmi1-luciferase knock-in reporter, 24 h; 100% = twice the neutral-well signal; reporter increase, % at 12.5 µM; AID 602393; in the data active = activation above about 40%;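 also: 0% = median of the plate's neutral control wells and 100% = double that signal; a rise in the Bmi1 reporter signal indicates esBAF inhibition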
# HSF1 inhib: HSF1 inhibition; activity change, negative = inhibition, % at 7.5 µM (by protocol); AID 2098; NIH3T3-HGL HSE-luciferase, MG132-induced, luminescence 8 h; stronger effect = lower value; actives 0.77% (n = 300,000);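 active = more than half of replicate wells show activity change below -50%, luminescence cut by over half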;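 also: luciferase reports HSF-1 transcriptional activity via heat shock element; 0% = median of DMSO wells and -100% = zero luminescence signal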
# HSF-1 act: increases HSF-1 driven luciferase reporter signal. activation, % at 9 µM. actives 1.7% (n = 300,000). NIH3T3-HGL HSF-1 luciferase reporter, MG132, 8 h; 100% = twice DMSO control signal;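 active = mean replicate activation of at least 50% with a set share of replicates each reaching 50%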;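 also: 0% = median of the neutral control wells and 100% = twice that signal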
# The depositor's hits bear a star; ? = inconclusive; nt = no result given. Shown are actives, neighbours in structure and some others; about 3.4% of the full set was active somewhere.
SMILES,Vif imaging,esBAF inh,HSF1 inhib,HSF-1 act
C[C@H]1CN([C@@H](C)CO)C(=O)Cc2cc(NC(=O)Nc3ccc4c(c3)OCO4)ccc2O[C@H]1CN(C)Cc1ccc(Oc2ccccc2)cc1,nt,-4,nt,nt
CCOC(=O)C1(CCOc2ccccc2)CCN(Cc2cccc3c2OCO3)CC1,nt,nt,-4,1
O=C(C[C@H]1CC[C@@H](NC(=O)c2ccc3c(c2)OCO3)[C@@H](CO)O1)NCc1ccc(Cl)cc1,nt,-9,nt,nt
Cc1ccc(S(=O)(=O)N(C)C[C@@H]2Oc3ccc(NC(=O)C4CCCCC4)cc3CC(=O)N([C@@H](C)CO)C[C@@H]2C)cc1,nt,1,nt,nt
COCCNC(=O)C[C@H]1CC[C@@H]2[C@H](COC[C@@H](O)CN2Cc2cccc(-c3ccncc3)c2)O1,nt,2,nt,nt
CCCC(=O)Nc1ccc2nn(-c3ccc(OC)cc3)nc2c1,-1,50*,23,22
CCCCc1ccc(NC(=O)Nc2cccnc2)cc1,12,51*,15,33
Cc1ccc2cc(CCNC(=O)c3cccs3)c(=O)[nH]c2c1,14,54*,nt,nt
CN(/N=C/c1ccc(N(C)C)cc1)C1=NS(=O)(=O)c2ccccc21,128*,2,-4,-20
Cc1ccc(S(=O)(=O)Nc2ccc3c(c2)C(=O)N([C@@H](C)CO)C[C@@H](C)[C@H](CN(C)Cc2ccncc2)OCCCC[C@@H](C)O3)cc1,nt,6,nt,nt
O=C(CN1CCN(Cc2ccccc2)CC1)N/N=C\C=C/c1ccco1,10,nt,-69*,-76
NC(=S)NN=C(c1ccc(F)cc1)C1CC1,70*,-4,nt,nt
c1ccc(-c2csc(-c3cccnc3)n2)cc1,0,nt,16,13
Cc1ccccc1NC(=O)N1C2CCCC1CC(NC(=O)C1CC1)C2 (centres undefined),11,1,-70*,-76
COc1ccccc1NC(=O)CSc1nnc(COc2ccc(Cl)cc2)n1Cc1ccco1,-3,-9,70,94*
O=C(COC(=O)/C=C/c1ccc(Br)o1)NCCCN1CCCC1=O,-1,nt,48,65*
CCN=c1scc(-c2ccc(F)cc2)n1/N=C/c1ccccn1,4,nt,10,34
O=C(CCN1CCCCC1)NCC[C@@H]1CC[C@H](NC(=O)Cc2cccnc2)[C@@H](CO)O1,nt,0,nt,nt
Cn1c(N=Nc2ccccc2)nc2ccccc21,-4,nt,-7,6
CC(=O)NC1CCC(OC(=O)Nc2ccccc2)CC1 (centres undefined),-3,53*,nt,nt
C[C@H](CO)N1C[C@H](C)[C@@H](CN(C)C(=O)Nc2ccc3c(c2)OCO3)Oc2ccc(NC(=O)C3CCCCC3)cc2CC1=O,nt,16,nt,nt
O=C(NC(=S)Nc1ccccc1)c1ccc(-c2ccccc2)cc1,3,62*,3,4
CC(=O)Nc1ccc(NC(=O)CN(c2ccc(C34CC5CC(CC(C5)C3)C4)cc2)S(C)(=O)=O)cc1,-5,20,13,-2
O=C(Nc1ccc(-n2ccnc2P(=O)(O)c2ccccc2)cc1)c1ccccc1Cl,-16,-4,-55*,-66
CCc1ccc2[nH]c(O)c(N=Nc3nc(-c4ccccc4)cs3)c2c1,-5,nt,-89*,-91
SMILES,Vif imaging,esBAF inh,HSF1 inhib,HSF-1 act
C[C@@H]1CN([C@@H](C)CO)C(=O)c2cc(NC(=O)Nc3ccc4c(c3)OCO4)ccc2O[C@H]1CN(C)Cc1ccc(-c2ccccc2)cc1,nt,7,nt,nt
Cc1cc2nc(Cl)c(Cl)nc2cc1C,67*,nt,-2,3
CN=c1scc(-c2ccccc2F)n1/N=C/c1ccc[nH]1,-9,-83,-87*,-90
CCOC(=O)c1cc2nc(-c3ccco3)cc(C(F)(F)F)n2n1,-6,1,-89*,-92
CCN(CC)Cc1c(O)ccc2c1O/C(=C\C=C\c1ccccc1)C2=O,2,-69,82,116*
CC(=O)Nc1ccc(/C(C)=N/NC(=O)c2ccc(CN3CCOCC3)cc2)cc1,0,nt,-6,4
O=C(Nc1cccc(F)c1)c1ccco1,31,45*,5,2
Cc1noc(C)c1NC(=O)N[C@H]1CC[C@@H](CC(=O)NCCCN(C)C)O[C@@H]1CO,nt,5,nt,nt
Cc1nc2c(-c3ccccc3)c[nH]n2c(=O)c1Cc1ccccc1,-1,47*,-24,-23
Cc1ccc(S(=O)(=O)N(Cc2cc3cc4c(cc3[nH]c2=O)OCCO4)CC2CCCO2)cc1 (centres undefined),12,10,3,23
CC(C)CC#Cc1ccc2c(c1)O[C@H](CN(C)C(=O)Cc1ccncc1)[C@@H](C)CN([C@H](C)CO)S2(=O)=O,nt,2,nt,nt
Cc1[nH]c2ccccc2c1C(=O)C(=O)Nc1ccc2c(c1)OCO2,23,52*,21,32
CS(=O)(=O)N(CC(=O)NCc1ccccc1)C1CCCCC1,-2,0,-77*,-83
Cc1ccc(C)c(Oc2cc(NC(=O)CCCn3nc(C)c([N+](=O)[O-])c3C)cc([N+](=O)[O-])c2)c1,-12,nt,34,72*
COC(=O)C[C@@H]1C[C@H]2c3cc(NS(=O)(=O)c4ccc(OC)cc4)ccc3O[C@H]2[C@@H](CO)O1,nt,-3,nt,nt
CC=Cc1ccc2n(c1=O)C[C@H]1[C@H](CO)[C@@H](C(=O)NCCc3ccncc3)N(CCC(F)(F)F)[C@@H]21 (mixture of isomers),nt,-4,nt,nt
CCOC(=O)c1cc(C#N)c(NCc2ccccc2)nc1C,-9,3,-72*,-78
CCOc1ccc(OCC(=O)Nc2ccc(OC)cc2[N+](=O)[O-])cc1,-2,nt,-10,7
CCOC(=O)c1sc(-c2ccc(F)cc2)cc1N,9,57*,28,47
O=C(CCc1nnc(-c2ccccc2)o1)NCC1CCN(C2CCCC2)CC1,7,nt,nt,nt
CCCN1C[C@H](C)[C@@H](OC)CN(C)C(=O)c2cc(NC(=O)Nc3ccccc3F)ccc2OC[C@H]1C,nt,-4,nt,nt
COC(=O)c1cn[nH]c1NC(=S)Nc1ccccc1C,-6,67*,7,20
Cc1ccccc1OCc1nc2ccccc2[nH]1,0,nt,13,31
Cc1cc2ncn(C(=O)N3CCC(C)CC3)c2cc1C,-5,54*,14,17
O=C(N/N=C/C=C/c1ccco1)c1cccnc1,4,-4,-9,-8
SMILES,Vif imaging,esBAF inh,HSF1 inhib,HSF-1 act
CCn1cnc2c(Nc3cccc(Cl)c3)nc(C#N)nc21,1,69*,nt,nt
Fc1ccc(OCc2nc(-c3cccs3)no2)cc1,-6,?,31,65*
C[C@@H]1CN([C@H](C)CO)S(=O)(=O)c2ccc(C#CC3(O)CCCC3)cc2O[C@H]1CN(C)C(=O)Cc1ccccc1,nt,2,nt,nt
CC(C)c1nnc(SCc2ccc(CSc3nnc(C(C)C)n3N)cc2)n1N,nt,5,26,80*
O=C(Nc1cccc(-c2csc(Nc3cccc(C(F)(F)F)c3)n2)c1)c1ccccc1,-3,-3,-5,-13
O=C(NC1CCCCC1)c1cnn2c(C(F)(F)F)cc(-c3ccco3)nc12,-7,-2,19,70*
